# Shown are actives, neighbours in structure and some others; about 10% of the full set was active somewhere.
# Luciferase inh: Firefly luciferase inhibition profiling of diverse chemical library using quantitative high-throughput screening | Luciferin 4-monooxygenase (Photinus pyralis), P08659 | purified P. pyralis luciferase, luminescence, biochemical | Potency, µM (titrated, usually from 115 µM), most hits filed as inhibitors | 76,000 tested, 2.5% active; further: nearly all actives have a fitted effect of over 65% in size
#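 Luminescence read by CCD imaging after purified firefly luciferase (10nM final) was added to substrate buffer holding 10uM D-luciferin and 10uM ATP, pH 7.5, pre-dosed with compound.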
# GPT2 inhibitor: Primary qHTS assay for inhibitors of Glutamate pyruvate transaminase 2 (GPT2); Alanine aminotransferase 2 (Homo sapiens), Q8TD30; Recombinant GPT2, coupled pyruvate oxidase/HRP Amplex Red fluorescence; Potency, µM (titrated, usually from 57.7 µM), without a hit: at the top dose activity change, negative = inhibition, hits mostly inhibitors; 100,000 tested, 0.25% active; AID 1671188, 2021; further: nearly all actives have a fitted effect of over 60% in size
#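 Fluorescence read-out: pyruvate from GPT2 turnover coupled to pyruvate oxidase, HRP and Amplex Red (0.2mM ThPP, 0.2U/mL PO and HRP, 50uM Amplex final). Substrates 250uM a-KG, 2mM L-alanine; enzyme 10ng/uL; 30 min RT.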
# 3T3 cytotox: Cytotoxic Profiling in NIH 3T3 Cell Line of Diverse Libraries Using Quantitative High-Throughput Screening; NIH 3T3 viability, CellTiter-Glo ATP luminescence, 48-72 h; Potency, µM (titrated, usually from 96.7 µM), for inactives: at the top dose activity change, negative = cytotoxicity, usual class: inhibitors; 94,000 tested, 4.3% active; further: nearly all actives have a fitted effect of over 55% in size
#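 Cells were seeded at 400 per well, treated with pin-transferred compound, and kept 48 or 72 hr at 37 °C before CellTiter-Glo addition and luminescence imaging of cellular ATP.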
# NPR1 antag: Natriuretic polypeptide receptor (hNpr1) antagonism - Primary qHTS | HEK293 hNpr1 GloSensor cGMP, ANP-stimulated luminescence | AID 1347048, 2019 | Potency, µM (highest dose often 46.3 µM), without a hit: at the top dose activity change, negative = inhibition, most hits filed as inhibitors | Atrial natriuretic peptide receptor 1 (Homo sapiens), P16066 | 76,000 tested, 1.6% active; calls by dose curve; further: nearly all actives have a fitted effect of over 60% in size
# Target sequence (P16066 whole entry, looked up): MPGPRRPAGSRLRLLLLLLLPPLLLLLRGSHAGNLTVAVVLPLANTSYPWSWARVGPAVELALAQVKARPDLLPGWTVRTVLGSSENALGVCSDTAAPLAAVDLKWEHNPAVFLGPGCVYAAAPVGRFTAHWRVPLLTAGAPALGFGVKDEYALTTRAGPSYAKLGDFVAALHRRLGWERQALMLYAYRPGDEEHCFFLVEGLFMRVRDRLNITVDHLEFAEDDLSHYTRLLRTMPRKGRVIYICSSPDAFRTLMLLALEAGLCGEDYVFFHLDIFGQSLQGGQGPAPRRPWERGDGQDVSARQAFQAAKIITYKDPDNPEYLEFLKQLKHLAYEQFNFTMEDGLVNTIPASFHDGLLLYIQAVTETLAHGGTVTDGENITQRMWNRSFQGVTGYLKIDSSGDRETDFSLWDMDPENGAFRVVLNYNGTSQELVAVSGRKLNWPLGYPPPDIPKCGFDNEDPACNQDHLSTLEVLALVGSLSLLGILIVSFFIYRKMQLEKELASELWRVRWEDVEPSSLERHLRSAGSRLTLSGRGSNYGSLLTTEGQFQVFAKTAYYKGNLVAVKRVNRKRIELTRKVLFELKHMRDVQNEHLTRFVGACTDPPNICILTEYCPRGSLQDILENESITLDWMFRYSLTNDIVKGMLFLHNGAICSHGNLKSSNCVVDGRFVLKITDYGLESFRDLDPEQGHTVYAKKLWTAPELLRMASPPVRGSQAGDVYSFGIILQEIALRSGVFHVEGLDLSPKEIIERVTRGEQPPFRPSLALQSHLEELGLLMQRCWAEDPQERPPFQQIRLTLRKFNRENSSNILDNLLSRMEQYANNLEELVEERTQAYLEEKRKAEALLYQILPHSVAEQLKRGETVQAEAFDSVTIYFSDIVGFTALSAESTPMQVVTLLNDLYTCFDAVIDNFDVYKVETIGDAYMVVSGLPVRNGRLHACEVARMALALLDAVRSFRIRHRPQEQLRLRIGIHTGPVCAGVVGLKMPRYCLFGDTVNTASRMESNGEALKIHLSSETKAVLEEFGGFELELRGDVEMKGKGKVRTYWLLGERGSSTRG
#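 HEK293 cells stably expressing human Npr1 and cGMP GloSensor pGS-40F, loaded 2 h with 2% GloSensor reagent, given compound 30 min at room temperature. Luminescence read before and 20 min after 0.1 nM hNppA.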
# HEK cytotox: Cytotoxic Profiling in HEK 293 Cell Line of Diverse Libraries Using Quantitative High-Throughput Screening; AID 1345083, 2018; 94,000 tested, 6.6% active; HEK 293 viability, ATP luminescence (CellTiter-Glo), 48-72 h; Potency, µM (series often up to 115 µM), without a hit: at the top dose activity change, negative = cytotoxicity, actives largely listed as inhibitors; further: nearly all actives have a fitted effect of over 60% in size
#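 Viability of HEK 293 cells, plated at 250 cells/well, was judged by cellular ATP after compound treatment for 48 or 72 hr. Luminescence was imaged 10 min after CellTiter-Glo addition at room temperature.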
# An asterisk follows results filed as active; i = inactive; ? = inconclusive; nt = no result shown; ! = not confirmed by another sample; [ ] = dose if it differs, or a comment. Unless noted, the call rests on the fitted dose curve; in most records, active means well fitted curve in the direction sought with a large enough effect; inconclusive means small, poorly fitted or top-dose-only effect, or another doubt; inactive means no such curve, though single readings can be large; an effect the other way counts as inactive or inconclusive. On the % scale 0 is the no-effect control and ±100 the full control effect; potency means the concentration at half of the fitted maximal effect.
SMILES,Luciferase inh,GPT2 inhibitor,3T3 cytotox,NPR1 antag,HEK cytotox
CN1CCN(c2ccc(OC(F)(F)F)c(Nc3ncc4c(n3)-c3c(c(C(N)=O)nn3CCO)CC4)c2)CC1,nt,i,nt,nt,nt
COCCNC(=O)C1COC2(CCN(C(=O)c3ccc(OC)cc3)CC2)N1C(=O)c1cccc(C)c1 (stereo not drawn),i,i,-10%,-11%,-3%
COCCn1ccc2c(C3=CCOCC3)nc(-c3cccc(C(N)=O)c3)cc21,i,?,25µM*,-3%[70.6 µM],?
CC1=C[C@@H](CNC(=O)CC2(CC(=O)O)CCCC2)[C@H](C(C)C)C[C@H]1Cc1nc2ccc(C)cc2[nH]1,i,-13%,-20%,-10%,-5%
CCCCc1ccc(NC(=O)Cn2ccn3nc(-c4ccccc4)c(CO)c3c2=O)cc1,i,i,i,2%,10%
O=C(Nc1ccc2c(N3CCOCC3)ncnc2c1)c1cccc(Br)c1,i,?,?,-16%,63µM*
Cc1nn(-c2ccccc2)c2c1C(C1CC1)N(C1CCN(C(=O)c3ccccc3)C1)C2=O (stereo not drawn),nt,nt,14µM*,nt,?
COc1ccc(-c2nnc(C[C@@H]3C[C@@H](C(C)C)[C@H](CN4CCN(CCO)CC4)C=C3C)o2)cc1,i,i,?,-4%,45µM*
COc1cccc(Nc2ncc(-c3ccccc3OC)c3c2OCC3)c1,i,-21%[88.5 µM],?,-15%[70.6 µM],?
CCCN1C[C@@H](CO)[C@H](c2nc(CCOC)no2)C1,i,-6%,-8%,-1%,-12%
Cc1cnn(CC(=O)N2CCc3nn(Cc4ccccc4)c(=O)n3CC2)c1,i,i,0%,4%,4%
COc1ccc(C(=O)Nc2ncc(-c3ccc(OC)nc3)c3c2OCC3)cc1,?,-29%[88.5 µM],?,-11%[70.6 µM],-21%[172 µM]
CC1(C(=O)NCCOc2ccccc2)CCCc2cnc(Nc3cccnc3)nc21 (stereo not drawn),i,2%[88.5 µM],?,-16%[70.6 µM],100µM*
CCC[C@@H]1CN(C(=O)CNS(=O)(=O)c2cccs2)C[C@H]1NC(C)=O,i,-11%,i,2%,-1%
Cc1ccc(C(=O)NC2CCCN(Cc3ccc(-c4cc(C)cc(C)c4)cc3)C2)cc1 (stereo not drawn),nt,-18%,-18%,nt,-19%
CC(=O)N1CC2(CCN(C(=O)c3ccc(Cl)cc3)CC2)Cc2ccccc21,nt,-5%,10µM*,nt,?
COc1ccc(Nc2ccc3nnc(-c4ccccn4)n3n2)cc1,i,-8%[88.5 µM],?,-23%[70.6 µM],71µM*
O=c1c2nc(N3CCC(c4ccccc4)CC3)ccc2ncn1Cc1ccccn1,63µM*,-1%[88.5 µM],-28%[138 µM],5%[70.6 µM],?
Cc1nn(-c2ccccc2)c2c1C(C)N(C1CCN(C(=O)c3cccc(C(F)(F)F)c3)C1)C2=O (stereo not drawn),nt,nt,?,nt,35µM*
CC1(C(=O)NCc2ccncc2)CCCc2cnc(NCc3ccccc3)nc21 (stereo not drawn),i,?,25µM*,-2%[70.6 µM],89µM*
O=C(Nc1ccc2ncnc(N3CCCC3)c2c1)c1cccc(Br)c1,i,i,14µM*,-29%,18µM*
CC(C)NC(=O)N1CCOc2ccc(CCC(=O)NC3CCS(=O)(=O)C3)cc2C1 (stereo not drawn),i,-6%,i,17%,0%
NCc1ccccc1-c1cc(F)cc(F)c1,nt,-11%[88.5 µM],-11%[138 µM],nt,-18%[172 µM]
COc1ccc(CN2CCn3c(nn(-c4ccc(OC)cc4)c3=O)C2)cc1,nt,-7%,-15%,nt,-5%
COC(=O)[C@@H]1Cc2c([nH]c3ccccc23)[C@H]2C[C@H](NCCO)C[C@@H](c3ccccc3)N21,?,i,45µM*,-11%[70.6 µM],?
SMILES,Luciferase inh,GPT2 inhibitor,3T3 cytotox,NPR1 antag,HEK cytotox
O=C(C1CN(c2ccc(F)cc2)C(=O)N1)N1CCN(Cc2ccccc2)CC1 (stereo not drawn),i,i,28µM*,22%,25µM*
CN(Cc1ccccc1C(F)(F)F)C(=O)Cc1cccc(Cl)c1,i,i,?,0%[70.6 µM],79µM*
COc1cccc(-c2ccc(CN3C4CCC3CN(C(=O)Nc3ccccc3F)C4)cc2)c1,?,3%,35µM*!,-22%,40µM*!
CCC1Oc2ccc(NC(=O)c3ccccc3F)cc2CN(Cc2ccc3c(c2)OCO3)C1=O (stereo not drawn),i,-6%,?,-5%,?
COc1cccc(-c2cn3cc(C(=O)NCc4ccccn4)nc3s2)c1,nt,1%,?,nt,?
COc1ccccc1-c1[nH]nc2ncc(-c3ccccc3C)nc12,i,-5%[88.5 µM],50µM*,-17%[70.6 µM],50µM*
CC1(C)[C@H]2CC[C@@H](CNC(=O)c3ccc(Cl)nc3)[C@@H]1C2,i,-3%[88.5 µM],79µM*,-7%[70.6 µM],?
COc1cccc(-c2ccc3onc(C)c3n2)c1,?,-8%[88.5 µM],?,0%[70.6 µM],?
Cc1ccsc1CN1CC(Oc2ccc(-c3noc(C4CCOCC4)n3)cc2)C1,nt,i,40µM*,nt,20µM*
O=C(NCc1ccccc1F)c1ccc2c(c1)CN(Cc1ccncc1F)CCO2,nt,i,?,nt,45µM*
O=c1cc(N2CCOCC2)oc2c(-c3ccccc3F)nccc12,i,1%[88.5 µM],8.9µM*,15%[70.6 µM],?
O=C1N(CCc2ccccc2)CCOC12CCN(Cc1ccc(F)c(Cl)c1)CC2,i,-13%[88.5 µM],45µM*,?,79µM*
Cc1ccc(S(=O)(=O)N[C@H]2CO[C@H]3[C@@H]2OC[C@H]3O)cc1,i,i,0%[174 µM],1%[70.6 µM],1%[172 µM]
COc1ccccc1-c1ccc(CN2CCCCC2C(=O)NC2CC2)cc1 (stereo not drawn),nt,nt,?,nt,40µM*
COCCNC(=O)c1ccc(CC2CCN(C(=O)CCc3ccc(OC)cc3)CC2)cc1,i,i,-29%,-17%,?
Cc1nn2c(c1-c1ccccc1C(N)=O)N(C(=O)c1ccccc1)CCC2,i,-3%[88.5 µM],?,0%[70.6 µM],i
COCC1CN(C2CCC2)CC12CCN(C(=O)c1ccc(OC)cc1C)CC2 (stereo not drawn),i,i,-18%,-21%,?
Cc1cn2nc(C(=O)NC3CCCCC3)cc2c(N2CCCC2)n1,i,-15%,-7%,10%,-3%
CNC(=O)[C@@H]1CN(C(=O)c2ccc(C)nc2)C[C@H]1CO,i,i,i,-17%,i
